Laboratory results published in PubChem BioAssay (Tox21).
Several values for one entry are separate records, joined by “and”; a condition that tells them apart may be missing. Equal entries are not always repeated. Records with an inconclusive call do not appear. Where a call stands in place of a potency, no number is given. Where a structure was tested more than once in an assay, its records may differ in their call. Activity calls are given as the source filed them. Unless noted, calls come from the whole dose curve; as a rule, active = well fitted curve in the direction sought with a large enough effect in the repeat runs; inconclusive = weak or mixed curves; inactive = no such curve, though single readings can be large; an effect the other way counts as inactive or inconclusive.

How the values were obtained:
[1] = qHTS assay to identify small molecule agonists of the hypoxia (HIF-1) signaling pathway - cell viability counter screen (AID 1224844; calls by dose curve; note: nearly all actives have a fitted effect of over 50% in size)
Outline: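 Same wells as the HIF-1 reporter screen; ME-180 cells carrying HRE-bla, 17 hr treatment at 37C; CellTiter-Glo luminescence read after 30 min at room temperature.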

[2] = qHTS assay to identify small molecule agonists of H2AX (AID 1224845; active = well fitted activation curve with a large enough effect in the signal ratio in the repeat runs, not every such curve was filed as active; the % refers to the signal ratio)
Outline: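 Wild-type CHO-K1 cells, plated overnight, exposed 3hr at 37C to 15 concentrations (0.76% DMSO final). Lysed, then HTRF anti-pH2AX (S139) cryptate and anti-H2AX-d2 antibodies, 24 hr room temperature; 665/620 nm emission read.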

[3] = qHTS assay to identify small molecule agonists of the hypoxia (HIF-1) signaling pathway (AID 1224846; active = well fitted activation curve with a large enough effect in the signal ratio in the repeat runs, not every such curve was filed as active; the % refers to the signal ratio)
Outline: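 In ME-180 cells bearing an HRE-bla construct, 17 h treatment with DMSO-dissolved compounds at 37C was followed by CCF4-AM loading to quantify reporter induction.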

[4] = qHTS assay to identify small molecule agonists of H2AX - cell viability counter screen (AID 1224847; calls by dose curve; note: top concentration of the series differs between compounds; nearly all actives have a fitted effect of over 30% in size)
Outline: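 After overnight plating of 1000 CHO-K1 cells per well, a 15-concentration compound series was applied for 3 hr at 37C. Luminescence from CellTiter-Glo, read following 30 min at room temperature, reflected cell viability.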

[5] = qHTS assay to identify small molecule antagonists of the estrogen related receptor (ERR) signaling pathway from Tox21 library (AID 1224848); note: nearly all actives have a fitted effect of over 50% in size; note: potency is the fitted concentration of half-maximal effect
Outline: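 Quantitative high-throughput format: ERR reporter cells (2,000/well) pre-incubated 6 h, treated 18 h at 37 C with compounds in DMSO alongside positive and negative controls, then read by ONE-Glo luminescence.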

[6] = qHTS assay to identify small molecule agonists of the estrogen related receptor (ERR) signaling pathway from Tox21 library (AID 1224849; calls by dose curve; note: nearly all actives have a fitted effect of over 15% in size); conditions: ERR reporter cell line, ONE-Glo luciferase, 18 h
Outline: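 Reporter cells (ERR, NTP source) treated with Tox21 10K compounds 18 h, 37 C. Readout: ONE-Glo luminescence, 30 min RT.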

[7] = qHTS RealTime-Glo MT Cell Viability Assay in HepG2 cells - 24 hour (AID 1224867); note: nearly all actives have a fitted effect of over 50% in size
Outline: (§1)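 Viability was tracked continuously by NanoLuc luminescence from prosubstrate reduced by living HepG2 cells, at successive time points over 40 h of compound exposure. Cells with reagent were preincubated 5 h at 37 °C before compound addition.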

[8] = qHTS RealTime-Glo MT Cell Viability Assay in HEK293 cells - 32 hour (AID 1224868); note: nearly all actives have a fitted effect of over 50% in size; note: potency is the fitted concentration of half-maximal effect
Outline: (§2)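 Viability tracked continuously by luminescence as live cells reduce a prosubstrate for NanoLuc; HEK293 cells preincubated 5 h, compound-treated at 37 C, and read at 0, 8, 16, 24, 32 and 40 h.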

[9] = A CellTox Green Cytotoxicity Assay to monitor cytotoxicity in HEK293 cells - 0 hour (AID 1224869); note: nearly all actives have a fitted effect of over 50% in size
Outline: (§3)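 Homogeneous no-lysis format: HEK293 cell suspension mixed with CellTox Green reagent, seeded, incubated 5 h at 37 C/5% CO2, then dosed by pintool with compound in DMSO.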

[10] = qHTS RealTime-Glo MT Cell Viability Assay in HepG2 cells - 40 hour (AID 1224870); note: nearly all actives have a fitted effect of over 50% in size
Outline: (§4)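 HepG2 cells (600/well) mixed with RealTime-Glo MT reagent, settled 5 h at 37 C/5% CO2 before compound addition. Nonlytic NanoLuc luminescence from viable-cell prosubstrate reduction read repeatedly during 40 h treatment at 37 C.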

[11] = A CellTox Green Cytotoxicity Assay to monitor cytotoxicity in HEK293 cells - 40 hour (AID 1224871); note: nearly all actives have a fitted effect of over 45% in size
Outline: as §3

[12] = qHTS RealTime-Glo MT Cell Viability Assay in HEK293 cells - 16 hour (AID 1224872); note: nearly all actives have a fitted effect of over 50% in size; note: potency is the fitted concentration of half-maximal effect
Outline: as §2

[13] = qHTS RealTime-Glo MT Cell Viability Assay in HepG2 cells - 8 hour (AID 1224873); note: nearly all actives have a fitted effect of over 55% in size
Outline: as §4

[14] = qHTS RealTime-Glo MT Cell Viability Assay in HEK293 cells - 40 hour (AID 1224874); conditions: RealTime-Glo luminescence; max response: stronger effect = lower value; note: nearly all actives have a fitted effect of over 50% in size; note: potency is the fitted concentration of half-maximal effect
Outline: (§5)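 Measured as luminescence from the same continuously cultured HEK293 wells at successive time points (0, 8, 16, 24, 32, 40 h) after compound addition. Reagent present from seeding; dosing at 5 h; incubation 37 C.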

[15] = A CellTox Green Cytotoxicity Assay to monitor cytotoxicity in HEK293 cells - 24 hour (AID 1224875); note: nearly all actives have a fitted effect of over 45% in size
Outline: as §3

[16] = A CellTox Green Cytotoxicity Assay to monitor cytotoxicity in HepG2 cells - 16 hour (AID 1224876); note: nearly all actives have a fitted effect of over 45% in size
Outline: (§6)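 Fluorescent DNA-binding dye, 600 HepG2 cells/well, 5 h preincubation then compound in DMSO; same plates read at 0–40 h, 37 C.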

[17] = qHTS RealTime-Glo MT Cell Viability Assay in HepG2 cells - 32 hour (AID 1224877); note: nearly all actives have a fitted effect of over 55% in size
Outline: as §1

[18] = A CellTox Green Cytotoxicity Assay to monitor cytotoxicity in HepG2 cells - 24 hour (AID 1224878); note: nearly all actives have a fitted effect of over 45% in size; note: potency is the fitted concentration of half-maximal effect
Outline: as §6

[19] = A CellTox Green Cytotoxicity Assay to monitor cytotoxicity in HepG2 cells - 40 hour (AID 1224879); note: nearly all actives have a fitted effect of over 40% in size; note: potency is the fitted concentration of half-maximal effect
Outline: as §6

[20] = qHTS RealTime-Glo MT Cell Viability Assay in HEK293 cells - 0 hour (AID 1224880)
Outline: as §5

C=C(C)C(N)=O
Potency [1]: inactive
Potency [2]: inactive
outcome [3]: inactive
Potency [4]: inactive
Potency [5]: inactive
activity change, positive = activation ([6]; at 92.4 µM (top of the series)): 10.9% (inactive) and 3.35% (inactive)
outcome [7]: inactive
Potency [8]: inactive
Potency [9]: inactive
outcome [10]: inactive
Potency [11]: inactive
Potency [12]: inactive
outcome [13]: inactive
max response [14]: 4.84% (inactive) and 13.1% (inactive)
Potency [15]: inactive
Potency [16]: inactive
outcome [17]: inactive
Potency [18]: inactive
Potency [19]: inactive
Potency [20]: inactive

C[C@]12CC[C@@H]3c4ccc(O)cc4C[C@@H](CCCCCCCCCS(=O)CCCC(F)(F)C(F)(F)F)[C@H]3[C@@H]1CC[C@@H]2O (stereo not given in full)
Potency [1]: inactive
Potency [2]: inactive
outcome [3]: inactive
Potency [4]: inactive
Potency [5]: 6.85 µM (active) and 5.7 µM (active) and 5.96 µM (active)
activity change, positive = activation ([6]; at 42.5 µM (top of the series)): -35% (inactive) and -33.1% (inactive)
activity change, positive = activation ([6]; at 92.4 µM (top of the series)): -37.7% (inactive)
outcome [7]: inactive
Potency [8]: 43.6 µM (active)
Potency [9]: inactive
outcome [10]: inactive
Potency [11]: inactive
Potency [12]: 43.6 µM (active)
Potency [14]: 43.6 µM (active)
Potency [15]: inactive
Potency [16]: inactive
outcome [17]: inactive
Potency [18]: inactive
Potency [19]: inactive
Potency [20]: inactive

COC(=O)c1ccc(C=O)cc1
Potency [1]: inactive
Potency [2]: inactive
outcome [3]: inactive
Potency [4]: inactive
Potency [5]: inactive
activity change, positive = activation ([6]; at 92.4 µM (top of the series)): -0.881% (inactive)
outcome [7]: inactive
Potency [8]: inactive
Potency [9]: inactive
outcome [10]: inactive
Potency [11]: inactive
Potency [12]: inactive
outcome [13]: inactive
max response [14]: -13.1% (inactive) and 1.66% (inactive)
Potency [15]: inactive
Potency [16]: inactive
outcome [17]: inactive
Potency [18]: inactive
Potency [19]: inactive
Potency [20]: inactive

Cc1cccc(C)c1O
Potency [1]: inactive
Potency [2]: inactive
outcome [3]: inactive
Potency [4]: inactive
Potency [5]: inactive
activity change, positive = activation ([6]; at 92.4 µM (top of the series)): 7.32% (inactive) and 4.77% (inactive)
outcome [7]: inactive
Potency [8]: inactive
Potency [9]: inactive
outcome [10]: inactive
Potency [11]: inactive
Potency [12]: inactive
outcome [13]: inactive
max response [14]: 9.86% (inactive) and 0.971% (inactive)
Potency [15]: inactive
Potency [16]: inactive
outcome [17]: inactive
Potency [18]: inactive
Potency [19]: inactive
Potency [20]: inactive

O=C(O)CN(CC(=O)O)CC(=O)O
Potency [1]: inactive
Potency [2]: inactive
outcome [3]: inactive
Potency [4]: inactive
Potency [5]: inactive
activity change, positive = activation ([6]; at 92.4 µM (top of the series)): 0.123% (inactive) and 2.89% (inactive)
outcome [7]: inactive
Potency [8]: inactive
Potency [9]: inactive
outcome [10]: inactive
Potency [11]: inactive
Potency [12]: inactive
outcome [13]: inactive
max response [14]: 3.36% (inactive) and 17.8% (inactive)
Potency [15]: inactive
Potency [16]: inactive
outcome [17]: inactive
Potency [18]: inactive
Potency [19]: inactive
Potency [20]: inactive

CCCCCCCCCCCCCC(=O)OC(C)C
Potency [1]: inactive
Potency [2]: inactive
outcome [3]: inactive
Potency [4]: inactive
outcome [7]: inactive
Potency [8]: inactive and 2.45 µM (active)
Potency [9]: inactive
outcome [10]: inactive
Potency [11]: inactive
Potency [12]: inactive and 4.36 µM (active)
outcome [13]: inactive
Potency [14]: 2.75 µM (active)
max response [14]: 1.2% (inactive) and -0.28% (inactive)
Potency [15]: inactive
Potency [16]: inactive
outcome [17]: inactive
Potency [19]: inactive
Potency [20]: inactive

CC(C)CC(C)CC(O)CC(C)C (stereo not given)
Potency [1]: inactive
Potency [2]: inactive
outcome [3]: inactive
Potency [4]: inactive
Potency [5]: inactive
activity change, positive = activation ([6]; at 92.4 µM (top of the series)): 3.18% (inactive) and 4.59% (inactive)
outcome [7]: inactive
Potency [8]: inactive
Potency [9]: inactive
outcome [10]: inactive
Potency [11]: inactive
Potency [12]: inactive
outcome [13]: inactive
max response [14]: -0.631% (inactive) and 5.18% (inactive)
Potency [15]: inactive
Potency [16]: inactive
outcome [17]: inactive
Potency [18]: inactive
Potency [19]: inactive
Potency [20]: inactive

CCCCCCCCOc1ccc(C(=O)c2ccccc2)c(O)c1
Potency [1]: inactive
Potency [2]: inactive
outcome [3]: inactive
Potency [4]: inactive
Potency [5]: inactive
activity change, positive = activation ([6]; at 42.5 µM (top of the series)): -7.25% (inactive)
activity change, positive = activation ([6]; at 92.4 µM (top of the series)): 6.94% (inactive) and -4.94% (inactive)
outcome [7]: inactive
Potency [8]: inactive
Potency [9]: inactive
outcome [10]: inactive
Potency [11]: inactive
Potency [12]: inactive
outcome [13]: inactive
max response [14]: -20.9% (inactive) and 7.71% (inactive) and 4.9% (inactive)
Potency [15]: inactive
Potency [16]: inactive
outcome [17]: inactive
Potency [18]: inactive
Potency [19]: inactive
Potency [20]: inactive

NCCNc1cccc2ccccc12
Potency [1]: inactive
Potency [2]: inactive
outcome [3]: inactive
Potency [4]: inactive
outcome [7]: inactive
Potency [8]: 54.9 µM (active) and 53.6 µM (active) and inactive
Potency [9]: inactive
outcome [10]: inactive
Potency [11]: inactive
Potency [12]: 54.9 µM (active) and 47.8 µM (active) and inactive
outcome [13]: inactive
Potency [14]: 54.9 µM (active) and 53.6 µM (active)
max response [14]: 0.781% (inactive)
Potency [15]: inactive
Potency [16]: inactive
outcome [17]: inactive
Potency [18]: 53.6 µM (active) and inactive
Potency [19]: 53.6 µM (active) and inactive

C=C(C)OC(C)=O
Potency [1]: inactive
Potency [2]: inactive
outcome [3]: inactive
Potency [4]: inactive
Potency [5]: inactive
activity change, positive = activation ([6]; at 92.4 µM (top of the series)): 4.28% (inactive) and 3.36% (inactive)
outcome [7]: inactive
Potency [8]: inactive
Potency [9]: inactive
outcome [10]: inactive
Potency [11]: inactive
Potency [12]: inactive
outcome [13]: inactive
max response [14]: 5.33% (inactive) and 0.384% (inactive)
Potency [15]: inactive
Potency [16]: inactive
outcome [17]: inactive
Potency [19]: inactive
Potency [20]: inactive

COC(=O)C1CCC(C(=O)OC)CC1 (stereo not given)
Potency [1]: inactive
Potency [2]: inactive
outcome [3]: inactive
Potency [4]: inactive
Potency [5]: inactive
activity change, positive = activation ([6]; at 92.4 µM (top of the series)): 0.483% (inactive) and 7.26% (inactive) and 4.66% (inactive)
outcome [7]: inactive
Potency [8]: inactive
Potency [9]: inactive
outcome [10]: inactive
Potency [11]: inactive
Potency [12]: inactive
outcome [13]: inactive
max response [14]: 7.05% (inactive) and -2.3% (inactive) and 3.36% (inactive)
Potency [15]: inactive
Potency [16]: inactive
outcome [17]: inactive
Potency [19]: inactive
Potency [20]: inactive
